The target in assay [1] is High affinity nerve growth factor receptor (Homo sapiens) (UniProt P04629). The settings on record: at 1 µM.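 Also: each value is the mean percent inhibition of TRKA.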
Assay [2] concerns the target BDNF/NT-3 growth factors receptor (Homo sapiens) (UniProt Q16620). The settings on record: at 0.1 µM.
Assay [3] has the same target. The note with it: at 1 µM.
Assay [4] addresses NT-3 growth factor receptor (Homo sapiens) (UniProt Q16288). The note with it: at 0.1 µM.
Assay [5] shares this target. The note with it: at 1 µM.
Assay [6] concerns the target T1, Tyrosine-protein kinase TXK (Homo sapiens) (UniProt P42681).
T1 sequence (whole entry): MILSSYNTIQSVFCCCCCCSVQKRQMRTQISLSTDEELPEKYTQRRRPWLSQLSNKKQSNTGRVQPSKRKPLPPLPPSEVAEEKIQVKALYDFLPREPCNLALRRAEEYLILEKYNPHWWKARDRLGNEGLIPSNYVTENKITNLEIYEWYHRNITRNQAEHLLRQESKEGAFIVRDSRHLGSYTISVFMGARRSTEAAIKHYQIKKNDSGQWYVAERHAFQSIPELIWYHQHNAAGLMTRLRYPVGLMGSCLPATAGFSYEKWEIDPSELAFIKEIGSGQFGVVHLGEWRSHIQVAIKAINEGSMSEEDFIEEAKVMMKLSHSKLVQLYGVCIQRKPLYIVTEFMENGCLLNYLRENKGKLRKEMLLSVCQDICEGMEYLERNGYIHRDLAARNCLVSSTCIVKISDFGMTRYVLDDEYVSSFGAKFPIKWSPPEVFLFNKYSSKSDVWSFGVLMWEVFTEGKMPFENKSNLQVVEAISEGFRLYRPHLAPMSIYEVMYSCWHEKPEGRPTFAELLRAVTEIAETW
The settings on record: at 0.1 µM.

Assay [7] has as its target T1, Tyrosine-protein kinase TXK (Homo sapiens). The settings on record: at 1 µM.
Assay [8] deals with Non-receptor tyrosine-protein kinase TYK2 (Homo sapiens) (UniProt P29597). The settings on record: at 0.1 µM.
Assay [9] has as its target T2, Dual specificity protein kinase TTK (Homo sapiens) (UniProt P33981).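 Also: reported figures are mean TTK inhibition at 1 µM.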
T2 sequence (whole entry): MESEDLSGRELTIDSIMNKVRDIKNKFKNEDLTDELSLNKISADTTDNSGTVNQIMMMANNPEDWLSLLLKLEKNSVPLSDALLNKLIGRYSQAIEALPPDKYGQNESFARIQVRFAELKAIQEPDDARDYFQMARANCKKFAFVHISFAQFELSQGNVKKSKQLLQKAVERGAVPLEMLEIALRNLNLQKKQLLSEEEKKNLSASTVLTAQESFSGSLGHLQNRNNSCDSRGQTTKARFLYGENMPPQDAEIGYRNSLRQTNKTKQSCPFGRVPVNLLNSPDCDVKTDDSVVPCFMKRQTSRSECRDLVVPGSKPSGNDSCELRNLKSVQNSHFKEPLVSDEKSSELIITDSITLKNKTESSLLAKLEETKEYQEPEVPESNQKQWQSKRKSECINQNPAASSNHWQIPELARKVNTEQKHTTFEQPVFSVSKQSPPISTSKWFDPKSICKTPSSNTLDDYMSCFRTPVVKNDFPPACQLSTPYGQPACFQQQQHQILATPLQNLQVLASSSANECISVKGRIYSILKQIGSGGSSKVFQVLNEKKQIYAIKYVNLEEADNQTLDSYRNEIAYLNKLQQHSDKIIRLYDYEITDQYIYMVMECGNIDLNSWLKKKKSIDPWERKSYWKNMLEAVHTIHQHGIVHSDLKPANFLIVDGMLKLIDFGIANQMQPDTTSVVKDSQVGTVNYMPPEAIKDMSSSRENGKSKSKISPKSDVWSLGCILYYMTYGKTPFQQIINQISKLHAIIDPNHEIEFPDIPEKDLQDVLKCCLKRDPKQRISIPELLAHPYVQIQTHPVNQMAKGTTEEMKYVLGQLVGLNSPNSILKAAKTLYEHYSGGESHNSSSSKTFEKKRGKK
The note with it: at 1 µM.

Assay [10] deals with T3, Aurora kinase A (Homo sapiens) (UniProt O14965).
T3 sequence (whole entry): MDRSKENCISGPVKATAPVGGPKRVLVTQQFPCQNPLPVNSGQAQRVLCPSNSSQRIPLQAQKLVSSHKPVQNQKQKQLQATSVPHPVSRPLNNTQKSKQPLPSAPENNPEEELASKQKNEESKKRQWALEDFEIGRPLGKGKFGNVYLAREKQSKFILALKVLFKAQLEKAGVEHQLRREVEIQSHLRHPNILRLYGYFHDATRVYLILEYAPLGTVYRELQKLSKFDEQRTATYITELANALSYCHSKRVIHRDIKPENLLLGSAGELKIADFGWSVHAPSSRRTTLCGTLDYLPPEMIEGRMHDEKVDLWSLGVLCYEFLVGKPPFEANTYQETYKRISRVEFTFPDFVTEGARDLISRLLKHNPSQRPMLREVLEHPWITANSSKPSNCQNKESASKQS
The settings on record: at 0.1 µM.

Structures are written as SMILES.

In ChEMBL document CHEMBL1961873, “Compounds: GSK PKIS; Assays: Nanosyn kinase panel” (2012) one finds inhibition data, which are given here for 17 molecules.

Sequence of NT-3 growth factor receptor (Homo sapiens) (Q16288 32-839 limits assumed): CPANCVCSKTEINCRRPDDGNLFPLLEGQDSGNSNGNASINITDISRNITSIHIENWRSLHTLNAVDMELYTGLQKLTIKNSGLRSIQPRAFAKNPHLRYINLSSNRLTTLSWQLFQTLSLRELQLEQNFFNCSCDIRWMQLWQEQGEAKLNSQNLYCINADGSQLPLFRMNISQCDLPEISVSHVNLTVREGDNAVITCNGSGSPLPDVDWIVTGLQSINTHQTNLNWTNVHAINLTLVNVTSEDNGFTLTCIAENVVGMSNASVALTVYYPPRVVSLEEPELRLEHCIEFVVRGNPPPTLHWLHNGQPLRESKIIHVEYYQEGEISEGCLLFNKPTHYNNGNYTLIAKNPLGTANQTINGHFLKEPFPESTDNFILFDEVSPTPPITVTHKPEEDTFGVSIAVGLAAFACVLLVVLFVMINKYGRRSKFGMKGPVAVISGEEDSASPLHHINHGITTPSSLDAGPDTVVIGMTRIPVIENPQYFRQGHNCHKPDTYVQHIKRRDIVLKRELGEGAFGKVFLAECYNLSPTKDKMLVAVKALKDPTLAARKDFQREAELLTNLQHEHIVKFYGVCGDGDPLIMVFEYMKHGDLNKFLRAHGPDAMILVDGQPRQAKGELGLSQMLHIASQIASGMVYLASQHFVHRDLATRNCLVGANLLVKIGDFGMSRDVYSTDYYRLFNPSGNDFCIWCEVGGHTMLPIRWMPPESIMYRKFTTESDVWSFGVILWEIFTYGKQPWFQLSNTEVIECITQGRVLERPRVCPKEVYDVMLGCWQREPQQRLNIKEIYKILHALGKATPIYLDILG
Sequence of Non-receptor tyrosine-protein kinase TYK2 (Homo sapiens) (P29597 whole entry): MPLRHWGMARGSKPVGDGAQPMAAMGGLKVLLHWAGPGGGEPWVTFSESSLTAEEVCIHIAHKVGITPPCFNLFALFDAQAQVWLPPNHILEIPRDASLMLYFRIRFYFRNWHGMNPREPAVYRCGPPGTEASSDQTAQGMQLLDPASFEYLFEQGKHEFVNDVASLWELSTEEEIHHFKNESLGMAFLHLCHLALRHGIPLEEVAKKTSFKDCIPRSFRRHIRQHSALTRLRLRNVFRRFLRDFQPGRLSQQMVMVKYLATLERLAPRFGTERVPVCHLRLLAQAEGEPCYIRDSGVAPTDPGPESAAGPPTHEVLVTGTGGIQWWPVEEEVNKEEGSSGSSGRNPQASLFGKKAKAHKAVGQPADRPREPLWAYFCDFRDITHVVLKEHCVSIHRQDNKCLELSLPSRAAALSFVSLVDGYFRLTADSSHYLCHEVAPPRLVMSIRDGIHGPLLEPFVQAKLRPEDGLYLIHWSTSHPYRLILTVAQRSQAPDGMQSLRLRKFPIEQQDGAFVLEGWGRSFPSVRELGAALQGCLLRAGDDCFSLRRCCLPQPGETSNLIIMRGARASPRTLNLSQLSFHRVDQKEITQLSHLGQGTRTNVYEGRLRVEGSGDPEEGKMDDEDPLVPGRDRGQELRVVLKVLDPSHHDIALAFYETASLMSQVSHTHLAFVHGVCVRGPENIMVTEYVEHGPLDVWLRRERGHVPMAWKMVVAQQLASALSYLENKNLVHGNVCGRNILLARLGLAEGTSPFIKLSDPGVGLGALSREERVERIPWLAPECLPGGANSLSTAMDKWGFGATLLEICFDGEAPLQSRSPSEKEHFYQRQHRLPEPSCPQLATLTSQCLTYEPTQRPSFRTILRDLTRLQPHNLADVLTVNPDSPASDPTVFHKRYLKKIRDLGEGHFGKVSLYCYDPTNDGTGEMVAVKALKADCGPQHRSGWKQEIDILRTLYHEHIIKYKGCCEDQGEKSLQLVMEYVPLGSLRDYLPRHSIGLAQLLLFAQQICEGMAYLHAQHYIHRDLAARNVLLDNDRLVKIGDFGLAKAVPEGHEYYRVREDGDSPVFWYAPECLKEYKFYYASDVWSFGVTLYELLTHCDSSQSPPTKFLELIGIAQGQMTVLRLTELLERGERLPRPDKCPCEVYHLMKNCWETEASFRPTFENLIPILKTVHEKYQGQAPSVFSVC
Sequence of High affinity nerve growth factor receptor (Homo sapiens) (P04629 33-796 limits assumed): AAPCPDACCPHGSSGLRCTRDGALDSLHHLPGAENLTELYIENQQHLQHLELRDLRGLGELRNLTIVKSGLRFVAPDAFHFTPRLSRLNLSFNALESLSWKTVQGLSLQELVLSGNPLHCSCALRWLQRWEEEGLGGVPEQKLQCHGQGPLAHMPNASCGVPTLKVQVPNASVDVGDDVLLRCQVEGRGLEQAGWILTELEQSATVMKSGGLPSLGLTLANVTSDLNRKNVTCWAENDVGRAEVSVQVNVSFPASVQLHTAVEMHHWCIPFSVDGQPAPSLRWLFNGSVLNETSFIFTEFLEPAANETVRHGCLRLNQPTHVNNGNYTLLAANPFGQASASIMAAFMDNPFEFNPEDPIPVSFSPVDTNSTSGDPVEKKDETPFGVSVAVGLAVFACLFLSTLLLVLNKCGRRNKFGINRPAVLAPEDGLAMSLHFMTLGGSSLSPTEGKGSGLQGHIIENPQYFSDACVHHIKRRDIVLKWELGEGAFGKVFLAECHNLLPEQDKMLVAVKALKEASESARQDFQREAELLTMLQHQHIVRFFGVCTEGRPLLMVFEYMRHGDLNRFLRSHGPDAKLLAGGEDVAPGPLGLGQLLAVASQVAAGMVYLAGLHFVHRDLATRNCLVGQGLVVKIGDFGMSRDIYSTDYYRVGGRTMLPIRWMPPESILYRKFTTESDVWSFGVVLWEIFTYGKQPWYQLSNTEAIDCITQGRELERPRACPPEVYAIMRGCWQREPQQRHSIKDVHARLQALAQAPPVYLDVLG
Sequence of BDNF/NT-3 growth factors receptor (Homo sapiens) (Q16620 32-822 limits assumed): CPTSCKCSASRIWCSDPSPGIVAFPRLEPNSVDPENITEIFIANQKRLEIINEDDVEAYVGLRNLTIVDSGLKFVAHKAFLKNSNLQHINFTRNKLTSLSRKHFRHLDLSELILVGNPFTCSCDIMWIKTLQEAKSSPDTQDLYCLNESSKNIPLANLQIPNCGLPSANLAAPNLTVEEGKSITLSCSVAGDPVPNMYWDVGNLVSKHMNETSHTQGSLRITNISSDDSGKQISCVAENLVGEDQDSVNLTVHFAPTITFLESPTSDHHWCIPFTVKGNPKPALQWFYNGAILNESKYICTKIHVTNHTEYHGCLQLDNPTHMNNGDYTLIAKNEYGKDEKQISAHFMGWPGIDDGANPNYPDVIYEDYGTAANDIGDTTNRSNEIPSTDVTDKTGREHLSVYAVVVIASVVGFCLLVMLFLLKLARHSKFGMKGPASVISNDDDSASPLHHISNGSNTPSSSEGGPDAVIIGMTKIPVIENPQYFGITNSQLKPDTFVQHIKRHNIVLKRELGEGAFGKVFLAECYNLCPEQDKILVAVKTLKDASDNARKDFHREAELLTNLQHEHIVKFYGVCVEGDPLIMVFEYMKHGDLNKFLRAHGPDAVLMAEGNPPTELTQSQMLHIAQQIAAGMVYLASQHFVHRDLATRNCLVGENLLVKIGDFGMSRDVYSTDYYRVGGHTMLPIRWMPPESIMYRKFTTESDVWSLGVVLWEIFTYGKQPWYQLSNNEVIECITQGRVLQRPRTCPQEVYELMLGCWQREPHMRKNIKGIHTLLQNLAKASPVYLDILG

In general, inhibition refers to the change of the read-out against control, counted positive when it falls. `COc1cccc(-n2ncc3c(N/N=C/c4cccc(F)c4)ncnc32)c1`: the inhibition was 3.57% in [1]; 2.75% in [2]; 6.27% in [3]; 2.97% in [4]; 7.58% in assay [5]; -0.86% in [6]. The inhibition in assay [7] is 1.52%; in assay [8], -0.2%; in assay [9], 10.5%; in [10], -2.23%.

Take `NCc1ccc(-c2nc(-c3ccc(Cl)c(O)c3)c(-c3ccncc3)[nH]2)cc1`: the inhibition in assay [1] was -1.42%; in [2] it was -0.05%; in [3], 0.73%; in assay [4] it was -0.91%; in [5], 1.61%; in assay [6], 18.9%. Further, the inhibition in [7] was 61.1%; in assay [8] it was 1.75%; in assay [9], 7.44%; in assay [10], 1.53%.

As to `COc1ccc(COc2ccc(Cc3cnc(N)nc3N)cc2OC)cc1`, the inhibition came to 50% in [1]; 25.7% in [2]; 75.4% in [3]; 4.15% in [6]; 4.97% in [7]; 3.75% in assay [8]. Further, the results for the inhibition in assay [9] and in assay [10] were 3.14% and 4.1%, respectively.

Consider `NC(=O)c1cccc(Nc2nccc(Nc3cccc4[nH]ncc34)n2)c1`, for which the inhibition in [1] came out at 6.83%; in [2], 0.06%; in [3], 14.1%; in assay [4], 1.25%; in assay [5], 12.9%; in assay [6] it was 15.8%. For the same molecule, the inhibition in assay [7] stood at 55.1%; in [8] it was 4.66%; in assay [9], 9.28%; in assay [10], 36.4%.

Regarding `NS(=O)(=O)c1ccc(N/N=C2\C(=O)Nc3ccc(C(=O)NCCc4c[nH]cn4)cc32)cc1`, the inhibition in assay [1] was determined as 14.9%; in [2], 6.79%; in [3], 31.4%; in assay [4] it was 9.97%; in assay [5], 41.8%; in [6] it was 3.49%. The inhibition in assay [7] was 3.55%; in [8], -1.79%; in assay [9], 71.5%; in assay [10] it was 3.83%.

For `CCCN1CCC(Oc2cc(Nc3nc(Nc4cccc(F)c4C(N)=O)c4cc[nH]c4n3)c(OC)cc2Cl)CC1`, the inhibition in assay [1] is 5.14%; in assay [2], -1.93%; in assay [3], 3.41%; in assay [4], -1.48%; in assay [5] it was 5.25%; in [6], 2.84%. The inhibition amounted to 3.46% in assay [7], 0.33% in [8], 33.7% in assay [9] and 0.38% in assay [10].

Take `COC(=O)Nc1nc2cc(Oc3ccc(NC(=O)Nc4cccc(C(=O)O)c4)cc3)ccc2[nH]1`: the inhibition is 3.47% in assay [1]; 0.82% in assay [2]; 1.02% in assay [3]; 1.95% in assay [4]; 3.8% in assay [5]; -2.97% in assay [6]. Also, the inhibition was 1.48% in [7], 1.17% in [8], 9.64% in assay [9] and -1.89% in assay [10].

Regarding `Cc1ccc(NC(=O)c2ccnc(N3CCCC3)c2)cc1-c1ccc(C(=O)NCC2CC2)cc1`, the inhibition in [1] is 2.28%; in assay [2], 3.47%; in assay [3], 1.15%; in [4] it was 3.16%; in assay [5], 3.39%; in [6], -1.04%. The inhibition in assay [7] is 0.09%; in assay [8] it was -3.05%; in assay [9], 16.9%; in assay [10], 0.15%.

On to `[O-][S+]1CCN(Cc2ccc(-c3ccc4ncnc(Nc5ccc(OCc6ccccc6)c(F)c5)c4c3)o2)CC1`, for which the inhibition was determined as 1.44% in assay [1]; 1.84% in assay [2]; 1.51% in assay [3]; 0.84% in assay [4]; 2.26% in [5]; 2.49% in assay [6]. In addition, the inhibition in [7] was 3.34%; in assay [8] it was -3.81%; in assay [9], 12.9%; in [10], 2.01%.

Consider `CS(=O)(=O)CCN(CC#N)Cc1ccc(-c2ccc3ncnc(Nc4ccc(OCc5cccc(F)c5)c(Cl)c4)c3c2)o1`, for which the inhibition in [1] was 4.12%; in assay [2] it was 1.7%; in [3], 3.2%; in assay [4], 1.69%; in assay [5], 1.13%; in assay [6] it was -2.35%. Also, the inhibition in assay [7] is -2.94%; in assay [8] it was -3.9%; in assay [9], 5.67%; in [10], -2.58%.

As to `COc1ccc(-c2nn3ncccc3c2-c2ccnc(Nc3ccc(Cl)c(C(F)(F)F)c3)n2)cc1`, the inhibition in assay [1] was -1.35%; in assay [2], -0.25%; in assay [3], 2.61%; in [4], -0.42%; in assay [5], 2.6%; in assay [6], 3.13%. Also, the inhibition in assay [7] was 3.03%; in assay [8], -2.93%; in [9], 5%; in assay [10] it was 1.01%.

For the molecule `CCn1c(-c2nonc2N)nc2c(C#CC(C)(C)O)nc(OC[C@@H](N)c3ccccc3)cc21`, the inhibition in assay [1] is 1.12%; in assay [2] it was -1.96%; in [3], 0.07%; in assay [4] it was -1.23%; in [5], 3.35%; in assay [6], 6.5%. Moreover, the inhibition was found to be 5.38% in assay [7], 2.72% in [8], 1.66% in [9] and 1.81% in [10].

Turning to `Nc1ncnc2occ(-c3ccc(NC(=O)Nc4cccc(C(F)(F)F)c4)cc3)c12`, the inhibition in assay [1] was 96.5%; in assay [2], 59.4%; in [3] it was 91.1%; in assay [4] it was 58.9%; in assay [5], 88.9%; in assay [6], -1.65%. For the same molecule, the inhibition in assay [7] was 5.17%; in assay [8], -3.69%; in assay [9], 18.1%; in assay [10], 9.27%.

Turning to `O=C(Nc1n[nH]c2nc(-c3ccco3)c(Br)cc12)C1CC1`, the inhibition was 3.72% in [1]; -0.07% in assay [2]; 1.56% in assay [3]; 1.75% in assay [4]; 4.33% in assay [5]; 2.71% in assay [6]. Also, the inhibition was 5.55% in assay [7], -1.26% in [8], -3.66% in assay [9] and 2.52% in [10].

Turning to `CCn1c(-c2nonc2N)nc2cncc(C(=O)N3CC[C@H](N)C3)c21`, the inhibition was 2.78% in [1]; 4.37% in assay [2]; 3.61% in [3]; 2.56% in assay [4]; 3.15% in [5]; 3.09% in assay [6]. Further, the inhibition in assay [7] is 2.08%; in [8] it was -0.69%; in assay [9], 2.6%; in assay [10] it was 3.07%.

Consider `CCn1c(-c2nonc2N)nc2ccncc21`, for which the inhibition was -0.79% in [1]; -1.44% in assay [2]; -3.63% in assay [3]; -2.79% in assay [4]; -1.79% in [5]; 0.17% in [6]. In addition, the inhibition in assay [7] is 3.88%; in [8] it was 0.97%; in assay [9], 6.38%; in assay [10], 2.36%.

Regarding `O=C1NC(=O)C(c2ccccc2Cl)=C1Nc1cccc(O)c1`, the inhibition amounted to 0.59% in [1]; 1.19% in assay [2]; 1.88% in [3]; 0.46% in assay [4]; 4.4% in [5]; 3.39% in [6]. The inhibition in assay [7] is 4.53%; in assay [8], -5.26%; in [9] it was -9.72%; in assay [10] it was 3.17%.
